LmPK inhibitor: inhibitors of Leishmania mexicana pyruvate kinase; Potency, µM (highest dose often 57.5 µM), actives largely listed as inhibitors; Q27686; actives 0.37% (n = 290,000); AID 1721; purified LmPK, Kinase-Glo ATP luminescence, 1 h
Target sequence (Q27686 whole entry, looked up): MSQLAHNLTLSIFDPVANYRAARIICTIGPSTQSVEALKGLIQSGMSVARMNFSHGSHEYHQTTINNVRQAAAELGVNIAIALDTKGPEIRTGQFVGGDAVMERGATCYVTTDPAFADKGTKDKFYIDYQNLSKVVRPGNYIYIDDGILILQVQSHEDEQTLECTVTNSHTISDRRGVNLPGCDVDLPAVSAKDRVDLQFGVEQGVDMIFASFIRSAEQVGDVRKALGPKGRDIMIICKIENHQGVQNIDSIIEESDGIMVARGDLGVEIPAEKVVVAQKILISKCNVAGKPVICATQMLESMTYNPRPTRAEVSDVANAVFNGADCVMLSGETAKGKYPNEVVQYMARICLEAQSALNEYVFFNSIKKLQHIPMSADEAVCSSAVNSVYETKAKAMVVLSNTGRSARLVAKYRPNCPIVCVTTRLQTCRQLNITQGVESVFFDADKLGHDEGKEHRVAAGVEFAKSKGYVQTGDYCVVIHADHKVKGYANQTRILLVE
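ATP generated from ADP (0.1 mM) and PEP (0.5 mM) by 0.1 nM LmPK over 1 h at room temperature (pH 7.2 imidazole buffer) was detected by coupled luciferase luminescence. Values were normalized to uninhibited and no-enzyme wells.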
Sm TGR block: S. mansoni TGR enzyme inhibition | purified TGR, DTNB reduction, TNB absorbance 405 nm | Potency, µM (series often up to 114 µM), hits mostly inhibitors | actives 3% (n = 360,000) | AID 485364; note: nearly all actives have a fitted effect of over 60% in size
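Kinetic colorimetric format: TGR-catalysed, NADPH-driven DTNB reduction monitored via TNB absorbance. Enzyme dispensed at 20 nM; compound exposure 15 min at room temperature before reaction start.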
Tb PYK inh: inhibitors of Trypanosoma brucei pyruvate kinase; Potency, µM (titrated, usually from 76.8 µM), usual class: inhibitors; Q57TT1; TbPYK enzyme, Kinase-Glo Plus ATP luminescence, 45 min; actives 0.12% (n = 410,000); AID 624173; note: nearly all actives have a fitted effect of over 50% in size
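T. brucei PYK with substrate was exposed to pin-transferred compounds across a concentration series, then started with 130 uM ADP (final). After 45 min at room temperature, Kinase-Glo Plus luminescence was read, normalized and curve-fitted.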
RE007 growth inh: less growth of the S. pombe RE007 Vpr strain; S. pombe RE007 Vpr strain, BacTiter-Glo ATP luminescence, 24 h; actives 0.21% (n = 360,000); Potency, µM (doses to about 92.2 µM), hits mostly inhibitors; AID 651644; active = well fitted falling curve with a large enough effect; inconclusive = small, poorly fitted or top-dose-only effect; inactive = no such curve, though single readings can be large or run the other way; note: nearly all actives have a fitted effect of over 50% in size
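Fission yeast strain RE007, carrying one chromosomally integrated HIV-1 vpr copy, was seeded at OD 0.01 in PMG+AL medium with 23 nL pinned compound. After 24 h at 30 °C and 99% humidity, viability was read by BacTiter-Glo luminescence.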
Large screens that a line does not name were inactive; ! = not confirmed by another sample. Rows were chosen to be rich in hits. Some 3% of all compounds tested hit in one or more screens of this group. Unless noted, calls come from the whole dose curve; as a rule, active = well fitted curve in the direction sought with a large enough effect; inconclusive = small, poorly fitted or top-dose-only effect, or another doubt; inactive = no such curve, though single readings can be large; an effect the other way counts as inactive or inconclusive.

Cc1ccc(S(=O)(=O)NC2OC(=O)C(Cl)=C2Cl)cc1 (configuration not stated)	Sm TGR block 2.82µM
COc1ccc(-c2c3c(=O)n(C)c(=O)n(C)c3cn2Cc2ccccn2)cc1	Sm TGR block 28.2µM
COc1ccc(S(=O)(=O)NCC(c2cccs2)S(=O)(=O)c2ccccc2)cc1OC (configuration not stated)	Sm TGR block 1µM (no result: LmPK inhibitor, RE007 growth inh)
COCC(=O)N1CCCC(C(=O)c2ccc(-c3ccccc3)cc2)C1 (configuration not stated)	Sm TGR block 28.2µM
O=S(=O)(c1ccccc1)N1CCN(Cc2ccccc2C(F)(F)F)CC1	none
CN(CCOC(=O)/C=C/c1ccco1)Cc1ccccc1	Sm TGR block 2.51µM
Cc1nc2c(c(=O)n1Cc1ccccc1Cl)c1nc3ccccc3nc1n2Cc1ccco1	Sm TGR block 2.8µM (no result: Tb PYK inh, RE007 growth inh)
COc1ccc(OC)c(-n2c(-c3cccc(C)c3)n[nH]c2=S)c1	LmPK inhibitor inconclusive, Tb PYK inh 2.51µM
COc1cccc(C2CC(=O)N3CN(C4CCCCC4)CSC3=C2C#N)c1 (configuration not stated)	Sm TGR block 2.51µM, Tb PYK inh inconclusive (no result: LmPK inhibitor, RE007 growth inh)
O=C(O)CN1C(=O)C=CC1=O	none (no result: LmPK inhibitor, Sm TGR block)
CSc1ncc(Cl)c(C(=O)Nc2ccc(NC(C)=O)cc2)n1	none
O=C(Nc1nc(-c2ccco2)c(-c2ccco2)s1)c1c(F)cccc1Cl	Sm TGR block 22µM (no result: LmPK inhibitor)
O=c1cc(CN2CCN(Cc3ccccc3)CC2)c2cc(Cl)ccc2o1	none
O=[N+]([O-])C1=CC=C2C(=NC3(CCCCC3)N2O)C1=NCCc1ccccc1	Sm TGR block 44.7µM
C=CCn1c(O)c(N=Nc2ccccc2)c2ccccc21	Sm TGR block 40µM
COc1ccc(OC)c(-n2c(-c3cc(-c4ccccc4)n[nH]3)n[nH]c2=S)c1	LmPK inhibitor 10µM, Tb PYK inh inconclusive
Cc1cc(C)c(O)c(N)c1	Sm TGR block 3.16µM (no result: Tb PYK inh, RE007 growth inh)
CN(Cc1ccccc1)C(=O)COC(=O)/C=C/c1ccco1	Sm TGR block 3.55µM
O=C(COc1ccc([N+](=O)[O-])cc1)Nc1ccc(N2CCN(C(=O)c3ccco3)CC2)cc1	Sm TGR block 35µM
CCn1c(C)cc(=S)c2ccccc21	LmPK inhibitor inconclusive, Sm TGR block 4µM
COC(=O)c1c(C)[nH]c(O)c1C=Nc1ccc(Oc2ccccc2)cc1	none
O=C(COc1cccnc1[N+](=O)[O-])c1ccc(Cl)s1	Sm TGR block 2µM, RE007 growth inh inconclusive
COc1cccc(CN2CCNC(=O)C2CC(=O)NCC2CCOCC2)c1 (configuration not stated)	Sm TGR block 35µM
N#Cc1c(C#N)c(SSc2c(C#N)c(C#N)c(N)n2-c2ccccc2)n(-c2ccccc2)c1N	Tb PYK inh 0.89µM (no result: LmPK inhibitor, Sm TGR block)
C/C(=N\O)C1(C)N(O)C(C)(C)C(c2ccc(F)cc2)=[N+]1[O-] (configuration not stated)	none
CCN1C=C(Cc2ccccc2C)C2=C(C1)C(c1ccccc1C)C(C#N)=C(N)O2 (configuration not stated)	Sm TGR block 45µM
Cc1ccc(Cn2c(CNC(=O)c3ccccc3Br)nc3cccnc32)cc1	none (no result: LmPK inhibitor, RE007 growth inh)
C=CCc1cc(C=C2C(=O)NC(=O)NC2=O)cc(OC)c1OCc1ccc(C(=O)O)cc1	Sm TGR block inconclusive, Tb PYK inh inconclusive
CNC(=S)Nc1cccc(C(=O)O)c1	Sm TGR block 3.16µM
Cc1ccc2c(c1)N(C(=O)CCC(=O)NCc1cccs1)CCO2	none (no result: LmPK inhibitor, RE007 growth inh)
O=C(Cc1cccs1)N/N=C\c1ccc([N+](=O)[O-])s1	Sm TGR block inconclusive
COC(=O)c1ccc(CSc2ccc3nnc(-c4cccnc4)n3n2)o1	Sm TGR block 40µM (no result: Tb PYK inh, RE007 growth inh)
COc1nc(NCCc2ccc(OC)c(OC)c2)nc(Nc2ccccc2)n1	none
O=C(CC(c1cccs1)N1Cc2ccccc2C1=O)Nc1ccc(Cl)cc1 (configuration not stated)	none (no result: LmPK inhibitor, RE007 growth inh)
COc1ccc(C(=O)/C=C/C(=O)N(CC(=O)NC2CCCCC2)CC2CCCO2)c(O)c1 (configuration not stated)	Sm TGR block 1.3µM, Tb PYK inh inconclusive
CCCCNC(=O)C(NC(=O)c1ccc(C)cc1)C(=O)c1ccccc1 (configuration not stated)	none (no result: LmPK inhibitor, Sm TGR block, Tb PYK inh)
O=C(NCc1ccco1)C1CCCN(S(=O)(=O)c2ccc(-n3cnnn3)cc2)C1 (configuration not stated)	Sm TGR block 20µM
CS(=O)(=O)N1CCC2(CCCN(c3cccc(-c4ccccc4)c3)C2)CC1	none (no result: LmPK inhibitor, Sm TGR block, RE007 growth inh)
COc1ccc(C(=O)Nc2ccccc2-c2nc3ccccc3s2)c(OC)c1	none (no result: LmPK inhibitor, RE007 growth inh)
CN(CCCN1CCCCC1)C(=O)c1cc(COc2ccc(F)cc2F)on1	none
COc1ccc(NC(=O)c2coc(C)c2)cc1	none
Cc1cc(C)c(S(=O)(=O)NCC(c2ccco2)S(=O)(=O)c2cccs2)c(C)c1 (configuration not stated)	Sm TGR block 0.28µM (no result: LmPK inhibitor, RE007 growth inh)
O=C(NCCc1ccc(Cl)cc1)C1CCN(S(=O)(=O)c2ccc3[nH]ccc3c2)CC1	none (no result: LmPK inhibitor, RE007 growth inh)
Cc1ccc(CNC(=O)c2sc3nc4n(c(=O)c3c2C)CCCC4)cc1	Sm TGR block 56µM (no result: LmPK inhibitor, RE007 growth inh)
O=C(NCc1cccnc1)c1ccccc1NS(=O)(=O)c1ccc(F)cc1	none
O=C(Nc1cccc(N2C(=O)C=CC2=O)c1)c1cccs1	Sm TGR block 0.398µM (no result: LmPK inhibitor, Tb PYK inh, RE007 growth inh)
Cc1ccc(Nc2c(-c3ccco3)nc3nc(C)cc(C)n23)cc1	Sm TGR block 31.6µM
COc1ccc(-c2cc(C(F)(F)F)nc(SCC(=O)NCCc3ccc(OC)c(OC)c3)n2)cc1	none (no result: LmPK inhibitor, RE007 growth inh)
COc1ccc(C)cc1NC(=O)C(Cc1ccccc1)NS(=O)(=O)c1ccc(Br)s1 (configuration not stated)	none (no result: LmPK inhibitor, RE007 growth inh)
Cc1cccc(-c2nc3c4ccccc4nc(N4CCN(c5cccc(Cl)c5)CC4)n3n2)c1	none (no result: LmPK inhibitor, RE007 growth inh)
COc1ccc(NC(=O)c2ccccc2N(Cc2ccccc2)S(C)(=O)=O)c(OC)c1	none
O=C(Nc1ccccc1)Nc1ccc(Oc2ncnc3cc(Cl)ccc23)nc1	none
CCCCCCCCCC[N+](C)(C)CCCCCCCCCC	none (no result: LmPK inhibitor, Sm TGR block, RE007 growth inh)
C=CCN1CC[C@]23c4c5ccc(O)c4OC2C(=O)CC[C@@]3(O)C1C5 (some centres not stated)	Sm TGR block 40µM
CCOc1c(Cl)cc(CNc2ccc(S(N)(=O)=O)cc2)cc1OC	none
CCSc1nc2sc3c(c2c2[n+]1CC(CBr)O2)CCCC3 (configuration not stated)	Sm TGR block 44.7µM
O=C(O)c1ccnc2c(O)cccc12	none (no result: LmPK inhibitor, Tb PYK inh, RE007 growth inh)
COc1ccc(N2CCCC2)c(NC(=O)c2ccc(Br)o2)c1	Sm TGR block 45µM
O=C(c1ccco1)N1CCN(c2ccc([N+](=O)[O-])cc2F)CC1	Sm TGR block 35µM
COCc1cc(=O)[nH]c(SCCS(=O)(=O)c2ccc(Cl)cc2Cl)n1	Sm TGR block 0.316µM
CCOC(=O)c1ccc(NC(=S)NC(=O)c2cncc(Br)c2)cc1	Sm TGR block inconclusive
COc1ccc(C(=O)/C=C/C(=O)N(CC(=O)NC2CCCCC2)Cc2ccccc2)c(O)c1	Sm TGR block 1.4µM

Screens deposited in PubChem BioAssay by National Center for Advancing Translational Sciences (NCATS).
